Screening results from PubChem.
Mcl1-Noxa inh: Mcl-1/Noxa binding inhibitors, primary screen, biochemical, TR-FRET, 1536-well; 220,000 tested, 1.5% active; Induced myeloid leukemia cell differentiation protein Mcl-1 (Homo sapiens), Q07820; inhibition, % at 21.7 µM; TR-FRET Mcl-1/Noxa peptide binding, 2 h;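 active = compounds that cut the protein-peptide binding signal by more than 50% relative to plate controls in a single-dose test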;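 also: His-tagged Mcl-1 with rhodamine Noxa BH3 peptide and terbium anti-His antibody; 0% = Mcl-1 plus Noxa peptide wells and 100% = peptide-only wells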
Target sequence (Q07820 whole entry, looked up): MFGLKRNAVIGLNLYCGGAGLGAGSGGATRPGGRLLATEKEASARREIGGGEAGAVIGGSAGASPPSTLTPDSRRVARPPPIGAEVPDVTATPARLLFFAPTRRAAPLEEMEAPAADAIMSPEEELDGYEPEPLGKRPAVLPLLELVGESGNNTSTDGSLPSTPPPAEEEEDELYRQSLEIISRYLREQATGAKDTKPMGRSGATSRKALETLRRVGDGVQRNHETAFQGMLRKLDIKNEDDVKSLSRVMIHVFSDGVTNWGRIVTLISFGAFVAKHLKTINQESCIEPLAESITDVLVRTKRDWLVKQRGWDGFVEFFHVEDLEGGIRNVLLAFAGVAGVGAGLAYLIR
Mcl-1 Bim block: inhibitors of Bim peptide binding to Mcl-1, primary screen, biochemical, bead-based flow cytometry, multiplex | 190,000 tested, 0.1% active | Bim peptide-Mcl-1 binding | inhibition, % at 10 µM | AID 1009, 2008; in the data active = inhibition above about 40%;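 also: 0% = no compound tracer wells and 100% = peptide blocker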
eIF4E 4G PPI: eIF4E–eIF4G protein interaction inhibitors, primary screen, biochemical, uHTS, TR-FRET, eIF4GI fragment | Eukaryotic translation initiation factor 4E (Mus musculus) + Eukaryotic translation … | TR-FRET eIF4E-eIF4GI(517-606) binding, 2 h | inhibition, % at 21.7 µM | 220,000 tested, 0.37% active | AID 782, 2007;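 active = inhibition above about 30%, limit read from the data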;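 also: 0% = full FRET control wells and 100% = background wells lacking eIF4GI fragment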
14-3-3 Bad inh: inhibitors of 14-3-3 zeta/Bad binding, primary screen, biochemical, TR-FRET, bovine 14-3-3 zeta; inhibition, % at 21.7 µM; AID 781, 2007; TR-FRET 14-3-3zeta/Dy647-pBad peptide displacement, 1 h; 14-3-3 protein zeta/delta (Bos taurus), P63103; 220,000 tested, 0.71% active;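 active = inhibition above about 70%, limit read from the data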;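 also: 0% = full 14-3-3 plus peptide FRET controls and 100% = background without 14-3-3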
Target sequence (P63103 whole entry, looked up): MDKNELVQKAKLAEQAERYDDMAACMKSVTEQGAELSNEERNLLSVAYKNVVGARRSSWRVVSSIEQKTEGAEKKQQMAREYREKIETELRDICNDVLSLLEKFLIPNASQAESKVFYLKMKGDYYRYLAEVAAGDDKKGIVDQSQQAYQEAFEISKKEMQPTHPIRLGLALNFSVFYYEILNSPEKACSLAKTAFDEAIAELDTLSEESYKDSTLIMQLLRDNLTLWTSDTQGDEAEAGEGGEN
MCL1 BIM primary: inhibitors of MCL1 binding to BIM-BH3, primary screen, biochemical, fluorescence polarization | Induced myeloid leukemia cell differentiation protein Mcl-1 (Homo sapiens), Q07820 | GST-MCL1 / FITC-Bim-BH3 fluorescence polarization | inhibition, % at 10.9 µM | 320,000 tested, 0.68% active | AID 2057, 2009;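 active = inhibition above the mean inhibition of all tested compounds plus 3 SD, set per campaign, cut at about 40% in these data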;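 also: 0% = DMSO wells and 100% = unlabeled Bim-BH3 peptide control; higher means more loss of mP so more displacement of Bim peptide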
Mcl1-Bid inh: Mcl-1/Bid binding inhibitors, primary screen, biochemical, TR-FRET, 1536-well | 220,000 tested, 0.97% active | inhibition, % at 21.7 µM | TR-FRET Mcl-1/Bid-Dy647 peptide binding;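 active = compounds that cut the binding signal by more than half at the single screening dose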;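 also: His-tagged Mcl-1 with europium anti-His antibody binding Bid BH3 peptide; 0% = Mcl-1 plus peptide wells and 100% = peptide-only wells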
Active calls of the source: *; x = not tested or not shown; ! = a repeat was not active; [ ] = remark or other dose. Shown are actives, neighbours in structure and some others; about 2.6% of the full set was active somewhere.

SMILES	Mcl1-Noxa inh	Mcl-1 Bim block	eIF4E 4G PPI	14-3-3 Bad inh	MCL1 BIM primary	Mcl1-Bid inh
CCOc1ccccc1-n1c(O)c(C=NCc2ccc3c(c2)OCO3)c(=O)[nH]c1=O	-5	2	0	-6	-3	-14
Clc1ccc(C(c2ccc(Cl)cc2)n2cc[n+](CC(OCc3ccc(Cl)cc3Cl)c3ccc(Cl)cc3Cl)c2)cc1 (stereo not given)	x	x	x	x	-14	x
Cc1cc(OCC(=O)NCc2ccncc2)c2c3c(c(=O)oc2c1)CCCC3	x	x	x	x	5	x
CCCCC1C(=O)NC(=S)NC1=O	10	-3	7	-9	-17	4
C=CCC1(CN2CCCC2=O)C(=O)NC(=O)NC1=O	8	-1	-14	-1	2	-2
O=C(O)CCC(=O)NCCC1=c2ccccc2=N/C1=C\c1c(O)n(Cc2ccc(F)cc2)c(=S)[nH]c1=O	104*	x	60*	75*	8	100*
C=CCC1(CN2CCCCCC2=O)C(=O)NC(=O)NC1=O	-12	1	2	11	8	61*
COc1cc(O)c(C(=O)O)c(-c2cc(O)c(O)cc2C)c1	93*	x	-16	3	28	-36
CCN(CC)c1ccc(/C=N/c2sc3c(c2C#N)C2CCN3CC2)c(O)c1	-10	-11	12	-2	-87	-32
CN1C(=O)N(C)C(=O)C2(Cc3c(ccc4ccccc34)N(C)C2)C1=O	51*	-1	-5	-6	4	-74
C=C[C@@H]1C2=CCOC(=O)C2=CO[C@H]1O[C@@H]1O[C@H](CO)[C@@H](O)[C@H](O)[C@H]1O	x	x	x	x	3	x
CC(C)(C)n1c(O)c(C=Nc2ccc3c(c2)CCC3)c(=O)[nH]c1=O	71*	-3	4	-4	-2	-7
CNC(=O)NC(O)C(Cl)(Cl)Cl (stereo not given)	x	x	x	x	-3	x
CC(Cc1ccccc1)[n+]1cc(/N=C(\[O-])N(C)C)on1 (stereo not given)	5	-2	-3	85*	3	35
CCOc1cc(C=C2C(=O)NC(=O)NC2=O)ccc1OS(=O)(=O)c1ccccc1	60*	-1	7	23	9	-2
Cc1ccc2c(c1)=C/C(=C\c1c(O)[nH]c(=S)[nH]c1=O)C(=O)N=2	57*	-2	6	19	2	-20
CC1=Nc2ccccc2/C1=C/c1c(O)[nH]c(=O)[nH]c1=O	x	x	x	x	3	x
COC(=O)C1=C(c2ccc(OC)c(OC)c2)C[C@@H]2CC[C@H]1N2C(=O)NCc1cccc2ccccc12	x	x	x	x	6	x
C[C@]12CC[C@@H]3c4ccc(O)c(O)c4CC[C@H]3[C@@H]1CC[C@@H]2O	64*	4	42*	47	14	-76
O=C1/C(=C\c2ccccc2)C2OCC=C3CN4CCC56c7ccccc7N1C5C2C3CC46 (stereo not given)	-2	x	-9	7	-2	-65
CN1CCCCC1c1ccc(-c2cccnc2)nc1 (stereo not given)	21	3	2	21	0	70*
CN(C)c1ccc2c(c1)N=C(c1ccco1)OP2(=S)N1CCOCC1 (stereo not given)	15	-2	41*	26	23	-1
CN(C)c1ccc(/C=C/C=C2/C(=O)NC(=O)N(c3ccccc3)C2=O)cc1	58*	1	14	44	x	52*
O=c1[nH]c(O)c(/C=C2/C=CC(c3cc(Cl)ccc3Cl)=N2)c(=O)[nH]1	26	x	-13	45	-67	67*
CCCCCCn1c(O)c(C=NCCN2CCOCC2)c(=O)[nH]c1=O	25	-1	1	6	-16	99*
SMILES	Mcl1-Noxa inh	Mcl-1 Bim block	eIF4E 4G PPI	14-3-3 Bad inh	MCL1 BIM primary	Mcl1-Bid inh
CN1c2ccccc2Oc2ccccc21	69*	-5	22	10	10	-11
Cc1cc(=O)oc2c(C)c(OCC(=O)N3CCC(C(=O)O)(c4ccccc4)CC3)ccc12	x	x	x	x	4	x
CCOP(=O)(OCC)C(O)c1ccc(N(C)C)cc1 (stereo not given)	-2	x	2	-3	8	58*
Oc1ccc2c3c1O[C@H]1c4[nH]c5ccccc5c4C[C@@]4(O)[C@@H](C2)N(CC2CC2)CC[C@]314	x	x	x	x	3	x
COc1ccc(C(=O)CC2(CC(=O)c3ccc(OC)cc3)C(=O)N(C)C(=O)N(C)C2=O)cc1	-6	0	0	-1	7	-24
O=C(c1cn(Cc2ccccc2F)c2ncccc12)C(F)(F)F	x	x	x	x	-2	x
Cn1c(O)c(C=Nc2ccc(F)cc2)c(=O)[nH]c1=O	x	x	x	x	0	x
CCCCOc1ccc(CC2C(=O)N(C)C(=O)N(C)C2=O)cc1	26	-2	-13	29	-8	72*
O=C(N/N=C/c1c(O)n(Cc2ccc(F)cc2)c(=O)[nH]c1=O)c1ccccc1	-85	x	-2	-8	33	-52
CCOP(=O)(/C=C(\Cl)c1ccccc1)C(O)c1ccc(F)cc1 (stereo not given)	x	x	x	x	5	x
N[C@@H]1CCCC[C@H]1N.O=C(O)C(=O)O.[Pt]	x	x	x	x	-1	x
c1ccc2c(c1)CNc1ccccc1O2	2	0	-10	-14	8	-40
C[C@]12CCC(=O)C[C@H]1CC[C@@H]1[C@@H]2CC[C@]2(C)[C@@H](O)CC[C@@H]12	x	x	x	x	3	x
CC(C(=O)c1c[nH]c2ccccc12)N1CCN(C(=O)c2ccco2)CC1 (stereo not given)	6	x	0	-19	-10	-31
CNC(=O)OCc1n(C)cc[n+]1C	-18	-4	-1	13	-21	87*
c1cncc(C2CCCCN2Cc2ccc3c(c2)OCO3)c1 (stereo not given)	17	-2	-6	71*	-7	40
Oc1ccc2c3c1O[C@H]1c4[nH]c5ccccc5c4C[C@@]4(O)C(C2)N(CC2CC2)CC[C@]314	17	0	6	8	66*	13
CN(C)c1ccc(CCN2CCOCC2)cc1	x	x	x	x	2	x
CCOP(=O)(OCC)C(O)c1ccc(Br)cc1 (stereo not given)	18	-6	5	2	-6	5
O=c1[nH]c(=O)n(CCc2ccccc2)c(O)c1C=NCc1ccc2c(c1)OCO2	-103	-1	-5	52	-3	67*
COc1cc2nc(N3CCN(C(=O)c4ccco4)CC3)nc(N)c2cc1OC	58*!	3	2	28	6	67*!
COc1ccc(CC2C(=O)NC(=O)N(c3ccccc3)C2=O)c(OC)c1 (stereo not given)	29	-2	69*[fluorescence artefact?]	3	15	38
